High-throughput results: PubChem BioAssay, several laboratories
Calb FLC: affects C. albicans growth with fluconazole | growth inhibition, % (concentration not given with the values) | C. albicans CaCi-2 (fluconazole-resistant clinical isolate) + fluconazole, Alamar Blue growth, 48 h | 0.57% of 300,000 active;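 active = growth inhibition above about 58% in most replicates, limit read from the data, passing the limit was not always enough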;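 note: all wells also contain fluconazole at 8 µg/ml as a sub-toxic cotreatment; 0% = median of DMSO wells and 100% = median of geldanamycin control wells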
PfM18AAP inh: PfM18AAP enzyme inhibition. recombinant PfM18AAP, H-Glu-NHMec fluorogenic cleavage. inhibition, % at 7.35 µM. 1.2% of 290,000 active;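 active = inhibition above the campaign mean inhibition over all tested compounds plus 3 SD, cut at about 28% in these data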;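 note: 0% = plate median of test compound wells and 100% = 2 mM ZnCl2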
Rin1 Abl inh: inhibitors of human Rin1-Abl protein interaction | P00519+Q13671 | TR-FRET Rin1/Abl binding, biochemical | inhibition, % at 7.35 µM | 0.4% of 360,000 active | AID 588664; in the data active = inhibition above about 5%, passing the limit was not always enough
CTSL1 counter: blocks F. hepatica cathepsin L1 in PFM18AAP counter-screen. recombinant F. hepatica cathepsin L1, Z-Leu-Arg-MCA fluorescence. inhibition, % at 5.96 µM. 0.49% of 300,000 active. AID 1906;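 active = inhibition above the mean of all tested compounds plus 3 SD, set per screening campaign, cut at about 17% in these data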;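 note: 0% = plate median of test compound wells and 100% = 1 µM Z-Phe-Ala-diazomethylketone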
Rin1 Abl conf: Rin1-Abl interaction inhibition confirmation | shares compounds with Rin1 Abl inh | TR-FRET Rin1-Abl binding, purified proteins | inhibition, % at 7.35 µM | 49% of 1,300 active
GFP quencher: quenches GFP fluorescence, counter-screen for Rin1-Abl inhibitors; AID 602125; 8.5% of 1,300 active; inhibition, % at 6.75 µM; shares compounds with Rin1 Abl inh; inhibitors/quenchers counterscreen;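 note: ABL1-eGFP fusion protein alone without its partner RIN1-SBP; 0% = protein with vehicle and 100% = wells lacking protein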
* = called active by the depositor; ? = inconclusive; nt = no result shown; ! = not confirmed by another sample. Sampled rows, rich in hits. Any-hit rate of the full collection: about 2.1%. Cut-off read from the data, not from the text of the source, unless noted: active = inhibition above about 6.5%; inactive = the rest.

SMILES	Calb FLC	PfM18AAP inh	Rin1 Abl inh	CTSL1 counter	Rin1 Abl conf	GFP quencher
O=C(O)c1cccc(Cn2c(Cl)c(/C=N/NC(=O)c3ccccc3O)sc2=O)c1	7	-1	5.2*	7	-4	3
Cc1ccc(NS(=O)(=O)c2cc(C(=O)Nc3cccc(N(C)S(C)(=O)=O)c3)ccc2C)c(C)c1	11	3	-3	5	nt	nt
COc1ccc(-n2c(Cc3cccn3C)nnc2SCC(=O)Nc2cccc(NC(C)=O)c2)cc1	9	2	9.1*	3	-3	0
CCNC(=O)COC(=O)/C=C/c1cccc(F)c1	-9	-12	1	-7	nt	nt
N#Cc1cnc(Nc2ccc(F)cc2)nc1N	-4	-5	5	-4	nt	nt
CCOc1cccc2cc(C(=O)NCc3ccc(OC)cc3)c(=N)oc12	-7	1	1	1	nt	nt
O=C(COC(=O)c1cc(-c2cccs2)nn1-c1ccccc1)Nc1ccc(F)c([N+](=O)[O-])c1	3	-3	-3	-1	nt	nt
C#CCO[C@@H]1C[C@H](n2ccc(NC(=O)c3ccccc3)nc2=O)O[C@@H]1CO	-2	nt	10*	-3	5	1
Cc1ccc(-c2cn(-c3ccccc3F)c(=S)[nH]2)cc1	-22	10	3	2	nt	nt
O=C(NCCc1ccc(Cl)cc1)c1cccc(NC2=NC3CS(=O)(=O)CC3S2)c1 (centres undefined)	6	-1	8.4*	-3	8.0*	0
COc1cc2c(C(=O)N3CCN(c4ccccc4F)CC3)cn(C)c(=O)c2cc1OC	6	-17	8.9*	6	12*	1
CCOC(=O)c1cc(C(=O)NNC(=O)c2cccc([N+](=O)[O-])c2)c(C)nc1C	nt	nt	3	nt	nt	nt
CCC(C)N(C(=O)COC(=O)c1ccc(=O)n(Cc2ccccc2)n1)C1CCS(=O)(=O)C1 (centres undefined)	-2	nt	4	2	nt	nt
CCCCC(=O)Nc1ccc(C(=O)N2CCCC(C(=O)OCC)C2)cc1 (centres undefined)	18	4	7.3*	-5	2	1
CCOC(=O)N1CCN(C(=O)C2CCN(C(=O)Nc3ccccc3)CC2)CC1	nt	nt	3	nt	nt	nt
O=C(OCCCOC(=O)c1ccc(O)cc1)c1ccc(O)cc1	-2	1	19*	nt	17*	0
CN(CC(=O)Nc1cccc(C(F)(F)F)c1)C1=NS(=O)(=O)c2ccccc21	nt	nt	9.9*	nt	4	-2
COc1ccc(C[C@H]2CN3C(=NC[C@@H]3Cc3ccc(O)cc3)N2C[C@H](C)NC(=O)c2ccc(C)c(Br)c2)cc1	13	nt	9.4*	2	1	0
O=c1c(O)cccc2cc(O)c(O)c(O)c12	-8	48*	43*	4	39*	33*
CC(O)CNc1ccc([N+](=O)[O-])cc1S(=O)(=O)N1CCOCC1 (centres undefined)	-22	4	-2	2	nt	nt
CCOC(=O)C1=C(C)N(C)C(=O)NC1c1cc2c(cc1[N+](=O)[O-])OCO2 (centres undefined)	19	13	8.7*	-1	7.4*	1
O=C(Cc1c(F)cccc1Cl)NNC(=O)Nc1ccc2c(c1)OCO2	6	5	14*	0	1	1
CC(NC(=S)NC1CCCCC1)c1ccc(C(C)(C)C)cc1 (centres undefined)	-21	-1	3	2	nt	nt
CC(C)(C)NC(=O)CSC(=Nc1ccc(F)cc1)NC#N	4	-7	1	0	nt	nt
Cc1ccc(O)c(C=Nc2ccc3[nH]ncc3c2)c1	9	-4	-3	-2	nt	nt
SMILES	Calb FLC	PfM18AAP inh	Rin1 Abl inh	CTSL1 counter	Rin1 Abl conf	GFP quencher
CN1CCc2c1nc1ccccc1c2N (tested in a mixture with another compound)	-24	-5	-2	6	nt	nt
COCCn1c(N)c(N(Cc2ccccc2)C(=O)CSCC(=O)Nc2ccc(OC)cc2)c(=O)[nH]c1=O	2	nt	-2	2	nt	nt
Cc1nn(CC(=O)Nc2ccc(C(=O)N3CCCC3)cc2)c(=O)c2ccccc12	5	-2	9.9*	-1	7.4*	2
Cc1cc(C)nc(CCNC(=O)c2cc(COc3ccccc3)on2)n1	-9	4	-1	0	nt	nt
COc1ccccc1NC(=O)C1CCN(C(=O)c2ccco2)CC1	2	4	0	-1	nt	nt
C=C(C)C1CC=C(C)/C(=N\NC(=O)CCc2ccccc2)C1 (centres undefined)	0	2	-1	-2	nt	nt
O=C1c2ccccc2C(=O)N1Cc1cc(Cl)c(O)c([N+](=O)[O-])c1	32	7	-3	-3	nt	nt
COc1ccc(C2c3c4c(n(C)c3CCN2C)CCN(C)C4c2ccc(OC)cc2)cc1 (centres undefined)	3	-5	6.5*	-2	0	-2
O=C(CSC1=NNC(c2ccccn2)S1)Nc1ccccc1 (centres undefined)	-1	-7	6.5*	8	-6	3
COc1ccccc1N/N=C/c1c(CO)cnc(C)c1O	-27	7	-2	2	nt	nt
CC(=O)N1c2ccc(S(=O)(=O)N3CCC(C(=O)NCCc4ccc(Cl)cc4)CC3)cc2CC1C (centres undefined)	-4	-7	9.8*	1	-1	-1
COc1cc(C(=O)Nc2ccc(N3CCCS3(=O)=O)cc2)c([N+](=O)[O-])cc1OC	-4	nt	-3	7	nt	nt
CCN(CC)CCCNC(=O)C1c2ccccc2Oc2ccccc21	-10	-17	5.0*	2	1	-1
CCOC(=O)c1cnc(-n2[nH]c(C)cc2=O)[nH]c1=O	4	2	14*	1	8.6*	7.8*
C=CCc1ccccc1OCC(O)CN1CCN(c2ccccc2OC)CC1 (centres undefined)	6	1	7.4*!	0	-1	0
Cc1noc(C)c1NC(=O)Nc1ccc2c(c1)C(=O)N([C@H](C)CO)C[C@H](C)[C@@H](CN(C)S(=O)(=O)c1ccccc1)O2	nt	nt	9.2*	nt	0	1
COc1cccc(/C=N/NC(=O)c2c(-c3ccccc3)noc2C)c1O	-3	-3	1	-1	nt	nt
Cc1ccc(N=C2NC(=O)C(CC(=O)NCc3ccccc3)S2)cc1C (centres undefined)	?	-18	8.9*	1	0	1
CCOC(=O)c1ccc2c(c1)N(CC)C(=O)c1ccccc1S2	2	-3	-1	-1	nt	nt
COc1ccc2c(c1OC)C(=O)OC2C1c2c(cc3c(c2OC)OCO3)CCN1C (centres undefined)	3	-4	2	0	nt	nt
